The results in this text go back to PubChem BioAssay AID1159580 (chemical genetic matrix, 2015).

The whole screen tested about 5,500 compounds, of which about 2,000 (36%) were called active. About 18% were inconclusive and are not listed. The list shows a part of the results. A number with no mark means an inactive call. Rule as the data show it: active = normalized growth mostly below about 0.91 (no sharp cut-off); inconclusive = no clear call, values can overlap the other calls; inactive = mostly above about 0.92.

The assay is described as follows: chemical genetic growth profiling, strain panel (AID 1159580).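 Also: tested at 20 µM; growth read once vehicle control cultures reached saturation at 30 °C; 1 = growth at the plate median or of vehicle wells; lower values mean less growth of the strain.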 The settings on record: S. cerevisiae deletion strains, growth OD.
[1] abbreviates: locus YAL013W, strain DEP1, hits give low values.
[2] abbreviates: locus YMR263W, strain SAP30, hits give low values.
[3] abbreviates: locus YPL241C, strain CIN2, hits give low values.

As for `CCCCCCN(CCCCCC)C(=O)Cc1c(-c2ccc(F)cc2)[nH]c2ccccc12`, the normalized growth under setting [1] was 1.03; the normalized growth (locus YAL040C, strain CLN3, hits give low values) was 1.03; the normalized growth (locus YCL061C, strain MRC1 (second series), hits give low values) was 1; the normalized growth (locus YDR363W, strain ESC2, hits give low values) is 1.01; the normalized growth (locus YER002W, strain NOP16, hits give low values) is 1.02; the normalized growth (locus YGR229C, strain SMI1, hits give low values) is 1.04. Further, the normalized growth under setting [2] is 1; the normalized growth (locus YMR307W, strain GAS1, hits give low values) is 0.996; the normalized growth (locus YNL128W, strain TEP1, hits give low values) was 1.12 [resistant] (active); the normalized growth (locus YNL175C, strain NOP13, hits give low values) was 1.15 [resistant] (active); the normalized growth (locus YNL224C, strain SQS1, hits give low values) is 1.07; the normalized growth (locus YOR083W, strain WHI5 (second series), hits give low values) is 1.12. Further, the normalized growth under setting [3] was 1.
For the compound `Cc1nc(N)ncc1Sc1ccccc1`, the normalized growth runs as follows: under setting [1], 0.995; (locus YBR229C, strain ROT2, hits give low values) 0.989; (locus YCL061C, strain MRC1, hits give low values) 0.963; (locus YDL101C, strain DUN1, hits give low values) 0.98; (locus YDR150W, strain NUM1, hits give low values) 1; (locus YEL061C, strain CIN8, hits give low values) 0.977. The normalized growth runs as follows: (locus YGR078C, strain PAC10, hits give low values) 0.986; (locus YHR030C, strain SLT2, hits give low values) 0.899; (locus YHR087W, strain rtc3, hits give low values) 0.996; (locus YJL187C, strain SWE1, hits give low values) 0.981; (locus YJR043C, strain POL32, hits give low values) 0.991; (locus YJR075W, strain HOC1, hits give low values) 0.934. Further, the normalized growth was 0.758 (active) (locus YLR039C, strain RIC1, hits give low values); 0.987 (locus YLR058C, strain SHM2 (second series), hits give low values); 1.01 (locus YLR085C, strain ARP6, hits give low values); 0.822 (locus YLR262C, strain YPT6, hits give low values); 0.964 (locus YML094W, strain GIM5, hits give low values); 0.99 (locus YMR219W, strain ESC1, hits give low values). Besides, the normalized growth runs as follows: under setting [2], 0.966; (locus YNL153C, strain GIM3, hits give low values) 0.961; (locus YNL298W, strain CLA4 (second series), hits give low values) 0.961; (locus YNL322C, strain KRE1, hits give low values) 0.982; (locus YNR030W, strain Alg12, hits give low values) 0.963; (locus YOL006C, strain TOP1, hits give low values) 0.911. Moreover, the normalized growth (locus YPL055C, strain LGE1, hits give low values) is 0.928; the normalized growth under setting [3] was 1.04; the normalized growth (locus YPR135W, strain CTF4, hits give low values) was 0.907.
